# Out of some 220,000 compounds screened, about 8,200 (3.7%) were called active. What follows is part of a selection rich in actives, with near analogues and random picks from the rest. Values without a mark were called inactive.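 The calls were made as follows: active = compounds that reduced the stress-induced luciferase reporter signal by more than about 70% of percent inhibition (limit read from the data); inactive = the rest.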
# Assay: inhibitors of CHOP promoter induction, primary screen, cell-based, unfolded protein response, luciferase reporter (AID 2732);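 also: 0% = tunicamycin plus vehicle and 100% = wells without tunicamycin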
# Conditions: CHO-K1 CHOP-promoter luciferase, tunicamycin-induced, 15-18 h; at 10 µM; hits give high values
row,Structure (SMILES),inhibition
1,O=C(Nc1ccccc1N1CCN(C(=O)c2ccccc2)CC1)c1ccc2c(c1)OCO2,40%
2,Cc1ccc(F)cc1NC(=O)N1CCCN(c2ccc(C(F)(F)F)cn2)CC1,1.83%
3,CC(=O)c1ccc(NC(=O)Nc2ccc([N+](=O)[O-])cc2C)cc1,51.8%
4,O=C1C=CC(=O)N1c1ccc(N2CCCCC2)cc1,94% (active)
5,COC(OC)c1ccnc(SCc2ccccc2Cl)n1,15.3%
6,Oc1c(Cl)cc(Cl)c(Cl)c1Cc1c(O)c(Cl)cc(Cl)c1Cl,93.3% (active)
7,O=C(Nc1ccc(S(=O)(=O)N2CCOCC2)cc1)c1ccc2ncsc2c1,2.87%
8,COCC(=O)N=Nc1c(O)[nH]c2ccccc12,-14.7%
9,COc1ccc(NC(=S)NCCNC(C)=O)cc1,-5.59%
10,Cc1ccc(C(=O)Nc2nc(N)n(-c3ccccc3)n2)cc1,12.8%
11,Brc1ccc(-c2noc(-c3ccccc3)n2)o1,26.1%
12,CCCN(CC1COc2ccccc2O1)C(=S)Nc1ccc(C)cc1 (stereo not drawn),28.3%
13,Cc1ccccc1NC(=O)Cc1nnc(SCC(=O)N2CCN(c3ccccc3)CC2)n1C,26.1%
14,COc1ccc(CCNC(=O)CSc2nc3[nH]ncc3c(=O)n2-c2cccc(C(F)(F)F)c2)cc1OC,16.4%
15,C/C(=N/NC(=O)c1ccn(C)n1)c1ccncc1,12.5%
16,S=C(NCC1COc2ccccc2O1)Nc1ccc(Br)cc1 (stereo not drawn),81.2% (active)
17,O=c1c2ccccc2nc(CSc2nnnn2-c2ccccc2)n1-c1ccccc1,32.4%
18,Cc1ccc(NC(=O)C/C(N)=N/O)cc1Cl,1.88%
19,CCCc1c(C(=O)O)cnn1-c1ccc(Cl)cc1,-2.68%
20,COc1ccc(OC)c(-n2c(-c3ccn[nH]3)n[nH]c2=S)c1,12.3%
21,C=CCNC(=O)c1ccc2c3n(nc2c1)-c1ccc(C)cc1CO3,-2.7%
22,O=c1[nH]n(-c2cccc(Cl)c2)c2ncccc12,9.34%
23,CCOC(=O)N1CCN(C(=O)c2ccc3c(c2)N(Cc2ccc(C)cc2)CCS3)CC1,76.8% (active)
24,Cn1c(=O)c2c(nc(SCC(=O)Nc3ccccc3N3CCCCC3)n2C)n(C)c1=O,21.7%
25,Nc1ccccc1Sc1ccc(C(F)(F)F)cc1[N+](=O)[O-],-6.84%
26,Clc1cccc(-c2nc(NCC3CCCO3)c3ccccc3n2)c1 (stereo not drawn),14.2%
27,O=C(CSc1ccc(/C=N/NC(=O)c2cccc(F)c2)o1)Nc1ccccc1,-10.9%
28,Cc1ccc(-c2nn(-c3ccccc3)cc2/C=C/C(=O)Nc2cccc(S(N)(=O)=O)c2)cc1,88.3% (active)

# Reference: PubChem BioAssay AID2732 (Emory University Molecular Libraries Screening Center, 2010)
